Data from PubChem BioAssay (EPA / NIEHS).
Several values for one entry are separate records, joined by “and”; a condition that tells them apart may be missing. Equal entries are not always repeated. Results filed as inconclusive are left out. Activity calls are given as the source filed them. How the source made its calls, unless noted: active means hit-call score of the fitted dose curve at least 0.9, where 1 is the maximum; inconclusive means response in the unintended direction; inactive means score below 0.9.

How the values were obtained:
[1] = biological target: human Peripheral-type Benzodiazepine Receptor (PBR), TSPO (gene 706) (UniProt P30536); assay: NVS_MP_hPBR: NovaScreen (NVS) Membrane Protein Assay for human Peripheral-type Benzodiazepine Receptor (PBR) (AID 2283331);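 further: hits reduce radioligand binding relative to DMSO baseline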
Chain of human Peripheral-type Benzodiazepine Receptor (PBR), TSPO (gene 706) (P30536 whole entry, looked up): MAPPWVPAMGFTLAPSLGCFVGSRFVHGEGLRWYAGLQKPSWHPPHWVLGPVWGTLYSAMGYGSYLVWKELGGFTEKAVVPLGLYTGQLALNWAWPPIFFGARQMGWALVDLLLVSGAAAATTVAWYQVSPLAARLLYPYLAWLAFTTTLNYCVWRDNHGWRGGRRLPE
Summary of the method: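 Scintillation counts of filter-bound radioligand served as read-out after 1 h chemical dosing of human colonic membrane preparations. Activity was scored as signal loss against DMSO; initial duplicates at 25 uM, confirmatory concentration series afterward.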

[2] = biological target: rat Peripheral-type Benzodiazepine Receptor (PBR), Tspo (gene 24230) (UniProt P16257); assay: NVS_MP_rPBR: NovaScreen (NVS) Membrane Protein Assay for rat Peripheral-type Benzodiazepine Receptor (PBR) (AID 2283335)
Chain of rat Peripheral-type Benzodiazepine Receptor (PBR), Tspo (gene 24230) (P16257 whole entry, looked up): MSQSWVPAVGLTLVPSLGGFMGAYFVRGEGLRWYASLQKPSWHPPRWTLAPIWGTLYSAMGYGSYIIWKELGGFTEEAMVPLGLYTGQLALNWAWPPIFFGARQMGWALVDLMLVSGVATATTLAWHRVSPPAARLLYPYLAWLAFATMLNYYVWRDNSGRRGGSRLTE
Summary of the method: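 Radioligand displacement, rat kidney membrane prep, 1 h exposure, filter-based scintillation read; DMSO baseline, loss-of-signal scored. Primary screen at 25 uM in duplicate, actives followed up in concentration series.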

[3] = biological target: bovine Gamma-Aminobutyric Acid Type A Receptor Agonist (GABAR Agonist), GABRA1 (gene 780973) (UniProt P08219); assay: NVS_LGIC_bGABAR_Agonist: NovaScreen (NVS) Ligand-Gated Ion Channel Assay for bovine Gamma-Aminobutyric Acid Type A Receptor Agonist (GABAR Agonist) (AID 2283338)
Chain of bovine Gamma-Aminobutyric Acid Type A Receptor Agonist (GABAR Agonist), GABRA1 (gene 780973) (P08219 whole entry, looked up): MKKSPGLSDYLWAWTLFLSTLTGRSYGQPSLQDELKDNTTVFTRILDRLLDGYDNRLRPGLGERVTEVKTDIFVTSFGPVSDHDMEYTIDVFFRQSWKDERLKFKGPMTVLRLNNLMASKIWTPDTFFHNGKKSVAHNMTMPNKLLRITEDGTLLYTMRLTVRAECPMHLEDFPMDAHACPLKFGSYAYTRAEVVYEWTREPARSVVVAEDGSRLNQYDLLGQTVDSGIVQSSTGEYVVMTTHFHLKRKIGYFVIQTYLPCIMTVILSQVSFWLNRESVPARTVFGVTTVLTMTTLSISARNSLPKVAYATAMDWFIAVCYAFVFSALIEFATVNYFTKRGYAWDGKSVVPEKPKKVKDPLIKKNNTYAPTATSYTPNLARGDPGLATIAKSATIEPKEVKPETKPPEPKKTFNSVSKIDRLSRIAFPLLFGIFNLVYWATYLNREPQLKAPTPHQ
Summary of the method: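 Radioligand binding to bovine cerebellar membranes in agonist format, read by filter-based scintillation counting after 1 h. Primary screen in duplicate at 25 uM, with actives followed in concentration series. Gain of signal versus DMSO.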

[4] = biological target: Glutamate receptor ionotropic, kainate 1 (Rattus norvegicus) (UniProt P22756); assay: NVS_IC_rKAR: NovaScreen (NVS) Ion Channel Assay for rat Kainic Acid Receptors (KAR) (AID 2283334; active means hit-call score of the fitted dose curve at least 0.9, where 1 is the maximum; inactive means score below 0.9)
Chain of Glutamate receptor ionotropic, kainate 1 (Rattus norvegicus) (P22756 whole entry, looked up): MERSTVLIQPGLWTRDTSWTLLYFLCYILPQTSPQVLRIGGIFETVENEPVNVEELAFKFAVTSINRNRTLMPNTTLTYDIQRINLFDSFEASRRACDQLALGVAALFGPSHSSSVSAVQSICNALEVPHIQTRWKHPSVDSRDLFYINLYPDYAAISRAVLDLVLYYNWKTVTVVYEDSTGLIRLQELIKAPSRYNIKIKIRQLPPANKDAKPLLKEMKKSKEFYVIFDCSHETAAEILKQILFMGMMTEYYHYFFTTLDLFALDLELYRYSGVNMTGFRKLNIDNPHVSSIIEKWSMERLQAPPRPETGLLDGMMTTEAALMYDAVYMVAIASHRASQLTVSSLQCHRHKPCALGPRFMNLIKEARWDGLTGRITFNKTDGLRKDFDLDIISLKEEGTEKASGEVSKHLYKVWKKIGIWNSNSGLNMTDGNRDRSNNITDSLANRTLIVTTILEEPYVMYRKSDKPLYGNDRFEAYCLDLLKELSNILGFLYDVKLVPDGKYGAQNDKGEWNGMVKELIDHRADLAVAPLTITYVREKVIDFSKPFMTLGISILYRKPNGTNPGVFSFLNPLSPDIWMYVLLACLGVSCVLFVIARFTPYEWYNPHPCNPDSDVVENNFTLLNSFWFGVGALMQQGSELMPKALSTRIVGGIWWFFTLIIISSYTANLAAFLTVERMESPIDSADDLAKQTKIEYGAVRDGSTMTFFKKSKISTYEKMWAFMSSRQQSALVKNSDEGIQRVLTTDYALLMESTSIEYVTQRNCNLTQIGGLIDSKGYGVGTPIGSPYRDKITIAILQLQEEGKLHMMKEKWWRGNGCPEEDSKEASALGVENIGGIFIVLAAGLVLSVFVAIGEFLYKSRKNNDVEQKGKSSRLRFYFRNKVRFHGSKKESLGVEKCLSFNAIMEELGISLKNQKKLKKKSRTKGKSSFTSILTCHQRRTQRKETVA
Summary of the method: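 Radioligand displacement binding using rat forebrain membranes, 1 h incubation, filter-based scintillation counting. Screened in duplicate at 25 uM, with actives retested in concentration-response up to 50 uM; fitted against DMSO.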

[5] = NVS_IC_rCaBTZCHL: NovaScreen (NVS) Ion Channel Assay for Calcium Channel, Type L, Benzothiazepine Site (CaBTZCHL) (AID 2283337)
Summary of the method: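 Radioligand binding to the benzothiazepine site of L-type Ca channels in rat cortical membranes (cell-free), 1.5 h after dosing; filter-based scintillation counting. Loss of signal relative to DMSO baseline; primary single-concentration screen at 25 uM, actives then run in concentration series.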

[6] = biological target: rat Glutamate, MK-801 Agonist Site (GluNMDA_MK801), Grin1 (gene 24408) (UniProt P35439); assay: NVS_LGIC_rGluNMDA_MK801_Agonist: NovaScreen (NVS) Ligand-Gated Ion Channel Assay for rat Glutamate, MK-801 Agonist Site (GluNMDA_MK801) (AID 2283340)
Summary of the method: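 Radioligand binding at MK-801 site in rat forebrain membranes, 1.5 h incubation, filter-based scintillation counting. Initially 25 uM in duplicate; actives then run in concentration-response up to 50 uM, fitted for gain of signal versus DMSO.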

Structure (SMILES): Cc1ccc(-c2c(Cl)nc(C#N)n2S(=O)(=O)N(C)C)cc1
- outcome [1]: inactive
- outcome [2]: inactive

Structure (SMILES): CCNc1nc(Cl)nc(NC(C)C)n1
- outcome [3]: inactive

Structure (SMILES): COc1cnc(OC)n2nc(NS(=O)(=O)c3c(OCC(F)F)cccc3C(F)(F)F)nc12
- outcome [4]: inactive

Structure (SMILES): CO/C=C(/C(=O)OC)c1ccccc1Oc1cc(Oc2ccccc2C#N)ncn1
- outcome [4]: inactive
- AC50 [2]: 3.17 µM (active) [middle of 4 runs]
- AC50 [5]: 6.63 µM (active) and 15.4 µM (active)
- outcome [6]: inactive

Structure (SMILES): COP(=S)(OC)Oc1nc(Cl)c(Cl)cc1Cl
- AC50 [1]: 17.9 µM (active)
- AC50 [2]: 7 µM (active)
